Compounds with a hit are over-represented: about 8.8% of the library has one in this group of screens.
HTT ATP protect: cytoprotection in Huntington HTT-Q103 PC12 cell model; PC12 HTT-Q103 induced, cytoprotection, ATP luminescence, 40 h; Potency, µM (series often up to 56.4 µM), for the others: cytoprotection (ATP increase), actives largely listed as activators; 230,000 tested, 0.14% active; note: % of control where 0% means no effect; nearly all actives have a fitted effect of over 45% in size
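Stable PC12 Q103-GFP cells in serum-supplemented, phenol red-free DMEM; induction by tebufenozide at 100 nM final; compound dose series; cell viability quantified luminescently from ATP.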
Lamin A splicing: changes lamin A minigene splicing in HeLa cells | HeLa LMNA splicing GFP/RFP minigene ratio, 48 h | Potency, µM (top dose mostly 46.1 µM), for the others: at the highest dose ratio change, negative = inhibition, hits mostly inhibitors | 200,000 tested, 0.01% active; active = well fitted inhibition curve with a large enough effect in the signal ratio, with a control signal flat, not every such curve was filed as active; inconclusive = small, poorly fitted or top-dose-only effect, or effect the other way, or a change in a side signal; the % refers to the signal ratio; note: % is set by controls: 0 for no effect and ±100 for the full control effect
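Read-out is the ratio of GFP to DsRed2 object intensity, acquired by 488 nm laser-scanning cytometry on HeLa lamin A-EGFP minigene reporter cells. Compound incubation 48 hrs at 37 °C in Opti-MEM with 2% FBS; DMSO 0.5% final.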
ALDH1A1 inh: inhibitors of human aldehyde dehydrogenase 1A1 | Purified ALDH1A1, NADH fluorescence, propionaldehyde substrate | P00352 | Potency, µM (doses to about 75.3 µM), for inactives: at the highest dose activity, negative = inhibition, hits mostly inhibitors | 220,000 tested, 7.3% active; active = well fitted inhibition curve with a large enough effect, not every such curve was filed as active; inconclusive = small, poorly fitted or top-dose-only effect, or another doubt; inactive = no such curve, though single readings can be large or run the other way;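 note: plate controls were no enzyme wells and a reference inhibitor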
Target sequence (P00352 whole entry, looked up): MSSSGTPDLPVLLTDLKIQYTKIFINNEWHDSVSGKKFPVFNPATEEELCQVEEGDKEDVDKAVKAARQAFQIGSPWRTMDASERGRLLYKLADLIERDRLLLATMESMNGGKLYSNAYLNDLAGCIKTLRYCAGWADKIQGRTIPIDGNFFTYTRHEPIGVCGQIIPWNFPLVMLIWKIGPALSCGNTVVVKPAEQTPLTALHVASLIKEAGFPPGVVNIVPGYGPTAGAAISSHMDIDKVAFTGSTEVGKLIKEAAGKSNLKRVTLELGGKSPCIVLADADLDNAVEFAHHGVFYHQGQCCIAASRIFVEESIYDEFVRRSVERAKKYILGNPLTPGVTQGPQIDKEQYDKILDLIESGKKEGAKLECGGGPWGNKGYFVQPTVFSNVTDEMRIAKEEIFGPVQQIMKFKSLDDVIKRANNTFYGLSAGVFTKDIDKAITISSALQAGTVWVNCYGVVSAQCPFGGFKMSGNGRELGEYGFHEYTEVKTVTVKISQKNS
HPGD inh: inhibitors of human 15-hydroxyprostaglandin dehydrogenase (HPGD). purified HPGD, NADH fluorescence kinetic, PGE2 substrate. P15428. 150,000 tested, 4.3% active. Potency, µM, for the others: at the highest dose activity change, negative = inhibition, hits mostly inhibitors. AID 894; active = well fitted inhibition curve with a large enough effect, not every such curve was filed as active; inconclusive = small, poorly fitted or top-dose-only effect, or another doubt; inactive = no such curve, though single readings can be large or run the other way; note: % is set by controls: 0 for no effect and ±100 for the full control effect
Target sequence (P15428 whole entry, looked up): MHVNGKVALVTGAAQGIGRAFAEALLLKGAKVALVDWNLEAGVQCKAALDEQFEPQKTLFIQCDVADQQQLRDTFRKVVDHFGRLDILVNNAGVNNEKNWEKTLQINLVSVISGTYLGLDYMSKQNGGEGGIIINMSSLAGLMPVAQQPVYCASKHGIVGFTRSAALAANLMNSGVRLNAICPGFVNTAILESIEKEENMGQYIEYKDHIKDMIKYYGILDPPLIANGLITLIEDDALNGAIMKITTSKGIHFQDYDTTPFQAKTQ
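20 nM HPGD preincubated 15 min at room temperature with compound in 50 mM Tris-HCl pH 8, 0.01% Tween 20. Started with 1 mM NAD+ and 30 uM prostaglandin E2; NADH fluorescence (360/450 nm) read 5 times over 30-s intervals, last minus first.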
HttQ103 aggreg: reduces HttQ103-GFP aggregates in PC12 cells; 220,000 tested, 1.1% active; PC12 HttQ103-GFP aggregates, Acumen cytometry, 40 h; Potency, µM (highest dose often 46.1 µM), for the others: at the top dose activity change, negative = inhibition, most hits filed as inhibitors; note: % is set by controls: 0 for no effect and ±100 for the full control effect; nearly all actives have a fitted effect of over 60% in size
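Aggregates are detected as GFP objects 1–25 µm with signal 6 STDEV over background in lysates of induced PC12 cells. These carry Huntingtin exon 1 with 103 glutamines fused to GFP under an ecdysone promoter; compounds titrated.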
Numbers without * were called inactive; ? = inconclusive; / = no result given; ! = a repeat was not active; [ ] = dose if it differs, or a comment. Unless noted, calls come from the whole dose curve; as a rule, active = well fitted curve in the direction sought with a large enough effect; inconclusive = small, poorly fitted or top-dose-only effect, or another doubt; inactive = no such curve, though single readings can be large; an effect the other way counts as inactive or inconclusive. Potency is the fitted concentration of half-maximal effect.

SMILES	HTT ATP protect	Lamin A splicing	ALDH1A1 inh	HPGD inh	HttQ103 aggreg
O=C(N/N=C/c1coc2ccccc2c1=O)c1cccc([N+](=O)[O-])c1	-34.5%	-5.5%[46 µM]	28.2µM*	/	-18.8%
CCCCCCCCCCCCCCCC[N+](C)(C)Cc1ccccc1	-97.3%	/	/	/	?
COc1cccc(-c2nn3c(=O)cc(CN4CCN(S(=O)(=O)c5ccc(C)cc5)CC4)nc3s2)c1	/	6.2%[46 µM]	/	/	/
COc1ccc(-c2noc(C3CC(=O)N(c4ccc5c(c4)OCCO5)C3)n2)c(OC)c1 (configuration not stated)	/	-6.1%[46 µM]	/	/	/
CCOc1ccc(/C=C2/SC(=S)N(n3c(C)ccc3C)C2=O)cc1	-8.2%	?	?	-4.4%	3.1%
O=[N+]([O-])c1ccc(C=Nc2ccc(Cl)c([N+](=O)[O-])c2)s1	-35.3%[1.9 µM]	?	14.1µM*	/	41.7%[9.22 µM]
CCOC(=O)CCN1C(=O)[C@H]2[C@H]3[C@H](O)[C@H](O)C/C(=N/NC(=O)OCc4ccc(OC)cc4)[C@@H]3CC[C@@H]2C1=O	-15.8%[10 µM]	/	-10.2%[13.5 µM]	/	/
COc1ccccc1C(=O)Nc1cccc(C(=O)OCc2cc(=O)n3nc(C4CC4)sc3n2)c1	/	7.4%[46 µM]	/	/	/
O=C(O)/C=C/C(=O)Nc1ccc(Cc2ccc(NC(=O)/C=C/C(=O)O)cc2)cc1	-5.1%[10 µM]	/	/	/	-19.7%[9.22 µM]
O=c1c(-c2ccc(F)cc2)nc2cnc(Nc3ccccc3)nc2n1Cc1cccs1	0.7%	/	191.5%	-2.9%	/
Cc1ccc(C(=O)CSc2ccccn2)cc1	5.3%	9.3%	?	?	8.5%
CCOC(=O)c1sc(Nc2ccccc2)nc1C	-17.9%	31.4%	-11.0%	?	-15.7%
O=C1NC(c2cccc(Br)c2)=N/C1=C\c1ccco1	15.1%[10 µM]	-11.6%	11.2µM*	?	-15.5%
CCOC(=O)c1sc(NCC2CCCO2)nc1C (configuration not stated)	?	-4.7%	-4.2%	12.6µM*	?
O=C1CC(Sc2nnnn2-c2ccccc2)C(=O)N1c1cccc(Cl)c1 (configuration not stated)	25.8%[10 µM]	-6.4%	0.794µM*	31.6µM*	22.4µM*
O=C(CN1CCN(c2ccc(F)cc2)CC1)Nc1nnc(-c2ccccc2)s1	2.6%[10 µM]	-1.6%	28.2µM*	-8.2%	8.6%
CCOC(=O)C(C)CC(C)C(=O)N1CCOCCOCCN(C(=O)C(C)CC(C)C(=O)OCC)CCOCC1 (configuration not stated)	10.0%	1.5%	-5.2%	-3.6%	6.8%
CCCC(=O)C1=C(c2ccccc2)C(C#N)(C#N)C(C#N)=C1N	-1.1%[0.074 µM]	9.7%	?	1.41µM*	5.2%
CC(=O)N(/N=C/c1ccc([N+](=O)[O-])o1)c1nc2ccccc2c(=O)n1-c1ccccc1	1.2%[10 µM]	/	/	/	7.5%[9.22 µM]
O=C(CSc1ccccn1)Nc1ccc2c(c1)C(=O)c1ccccc1C2=O	-9.9%[10 µM]	-7.1%	25.1µM*	-9.5%	-14.0%
CCc1c(C)sc2c1CCN(C(=O)Nc1ccccc1C(F)(F)F)C2c1ccccc1 (configuration not stated)	/	-25.6%[46 µM]	/	/	/
CC(C)c1nnc(NC(=O)C2CCN(c3cnccn3)CC2)s1	-11.5%[1.9 µM]	-20.5%	31.6µM*	-5.1%	-25.7%
COc1ccc(CNC(=O)CCn2c(=O)oc3ccccc32)c(OC)c1	-16.2%	?	?	/	-2.7%
CNc1ccc(Br)cc(C(=O)/C=C/c2cc(OC)ccc2OC)c1=O	13.0%[10 µM]	6.9%	?	?	-2.3%[9.22 µM]
N#C/C(=C/c1ccc(Sc2nc3ccccc3[nH]2)o1)c1ccccc1F	-33.7%	?	?	?	11.2µM*
SMILES	HTT ATP protect	Lamin A splicing	ALDH1A1 inh	HPGD inh	HttQ103 aggreg
CCOC(=O)c1[nH]cnc1C(=O)Nc1cccc(Cl)c1	-7.0%	/	?	/	-5.7%[9.22 µM]
Cn1c(=O)c(-c2cc(F)cc(F)c2)nc2cnc(N3CCNCC3)nc21	?	-6.2%	?	/	/
CCOC(=O)C1CCN(c2c(NCCCN3CCN(Cc4ccccc4)CC3)c(=O)c2=O)CC1	5.5%[10 µM]	-0.5%	-4.4%	14.1µM*	15.9%
CC(C)CN(CC(C)C)c1nnc(NC(=O)Cn2c(=O)oc3ccccc32)s1	-2.3%	-8.5%	1.41µM*	-9.6%	18.4%
O=C1CN(C(=O)CNCc2cccc(Cl)c2)c2ccccc2N1	20.8%[10 µM]	/	/	/	-3.7%[9.22 µM]
Cn1c(=O)n(C)c2cc(/C=N/NC(N)=S)ccc21	18.2%	-21.1%[46 µM]	1.4%	/	?
N#CC1=C(SCC(=O)NC23CC4CC(CC(C4)C2)C3)NC(=O)C(C#N)C12CCCCC2 (configuration not stated)	14.2%[10 µM]	?	1.12µM*	-22.2%	3.55µM*
CCn1c(C)c(C(C)=O)c(N2CCN(c3ccccn3)CC2)nc1=S	2.8%[0.074 µM]	-1.1%	6.8%	-5.1%	6.7%
COc1ccc(CN2CCCC(C(=O)N3CCCC3)C2)cc1 (configuration not stated)	-14.0%[0.074 µM]	2.6%	-3.5%	-4.1%	27.4%
CCOc1ccc(C(=O)N/N=C/c2cc(Cl)ccc2[N+](=O)[O-])cc1	-3.0%[10 µM]	7.7%	-10.3%	22.4µM*	16.5%
CCNC(=O)/C(C#N)=C/c1c(N(Cc2ccccc2)Cc2ccccc2)nc2ccccn2c1=O	-2.7%[10 µM]	?	15.8µM*	-7.6%	?
CCOC(=O)Cc1csc(/C(=N/O)C(N)=O)n1	3.0%	?	28.2µM*	-12.3%	4.8%
CS(=O)(=O)N(CC(=O)NCc1ccccn1)Cc1ccc(Cl)cc1	-2.0%[10 µM]	1.3%	7.94µM*	-0.5%	2.7%
S=C(NCc1ccco1)Nc1cc(Cl)c(Cl)cc1Cl	4.2%[10 µM]	?	-11.5%	3.16µM*	-7.4%
O=C(/C=C/c1c(Cl)nc2ccccn12)Nc1ccc(F)cc1	-37.8%	/	8.0%	/	4.7%
COc1ccccc1C(=O)N1CCCC(c2nc(-c3cc(OC)c(OC)c(OC)c3)no2)C1 (configuration not stated)	-6.3%	-11.6%	6.2%	-7.6%	1.7%
CC1CCN(C(=O)C2CCN(S(=O)(=O)c3cccc4nonc34)CC2)CC1	-17.3%	-1.3%	?	15.8µM*	-2.0%
COc1ccc(S(=O)(=O)NCC(c2ccco2)N2CCOCC2)cc1OC (configuration not stated)	/	-4.6%[46 µM]	/	/	/
O=C(O)CCCC(=O)Nc1ccccc1Br	-5.6%	-2.8%	3.5%	-14.6%	-3.3%
COc1ccc(-c2cn3nc(N4CCCC(C(=O)NCc5ccccc5OC)C4)sc3n2)cc1 (configuration not stated)	/	-3.9%[46 µM]	/	/	/
CCc1nc(SCc2ccc(F)cc2)[nH]c(=O)c1C#N	9.4%[1.9 µM]	?	31.6µM*	4.47µM*	-8.7%
COc1ccc(OC)c(-n2c(=O)c3ccccc3c3ccccc3c2=O)c1	25.4%[10 µM]	?	-7.6%	-5.8%	29.3%

Compound activity as filed in PubChem BioAssay.
